Assay results: PubChem BioAssay AID1159580 (chemical genetic matrix, 2015)
The campaign covered roughly 5,500 compounds. About 2,000 (36%) were called active. Not shown: some 18% with an inconclusive outcome. No stated cut-off is given here; in the data, active means normalized growth mostly below about 0.91 (no sharp cut-off); inconclusive means no clear call, values can overlap the other calls; inactive means mostly above about 0.92. The list shows a part of the results.

Assay: chemical genetic growth profiling, strain panel (AID 1159580);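 further: tested at 20 µM; growth read once vehicle control cultures reached saturation at 30 °C; 1 = growth at the plate median or of vehicle wells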
Conditions: growth OD

Measured: normalized growth

CCOC(N)=O
inactive: S. cerevisiae deletion strains, locus YJR075W, strain HOC1, stronger effect = lower value 1.01 | S. cerevisiae deletion strains, locus YKL009W, strain mrt4, stronger effect = lower value 1.02 | S. cerevisiae deletion strains, locus YKL068W, stronger effect = lower value 1.01 | S. cerevisiae deletion strains, locus YKL085W, strain MDH1 (second series), stronger effect = lower value 1 | S. cerevisiae deletion strains, locus YKL085W, strain MDH1, stronger effect = lower value 1 | S. cerevisiae deletion strains, locus YKL160W, strain elf1, stronger effect = lower value 0.994 | S. cerevisiae deletion strains, locus YKL190W, strain CNB1, stronger effect = lower value 1 | S. cerevisiae deletion strains, locus YKR001C, strain vps1, stronger effect = lower value 1.01 | S. cerevisiae deletion strains, locus YKR026C, strain gcn3, stronger effect = lower value 0.992 | S. cerevisiae deletion strains, locus YKR091W, strain srl3, stronger effect = lower value 0.992 | S. cerevisiae deletion strains, locus YLL001W, strain dnm1, stronger effect = lower value 1.01 | S. cerevisiae deletion strains, locus YLL026W, stronger effect = lower value 0.998 | S. cerevisiae deletion strains, locus YLL041C, strain sdh2, stronger effect = lower value 0.995 | S. cerevisiae deletion strains, locus YLR027C, strain aat2, stronger effect = lower value 0.996 | S. cerevisiae deletion strains, locus YLR039C, strain RIC1, stronger effect = lower value 1.01 | S. cerevisiae deletion strains, locus YLR058C, strain SHM2, stronger effect = lower value 1 | S. cerevisiae deletion strains, locus YLR102C, strain apc9, stronger effect = lower value 1.02 | S. cerevisiae deletion strains, locus YLR113W, strain HOG1, stronger effect = lower value 0.989 | S. cerevisiae deletion strains, locus YLR221C, strain rsa3, stronger effect = lower value 0.992 | S. cerevisiae deletion strains, locus YLR258W, strain gsy2, stronger effect = lower value 0.99 | S. cerevisiae deletion strains, locus YLR262C, strain YPT6 (second series), stronger effect = lower value 0.998 | S. cerevisiae deletion strains, locus YLR262C, strain YPT6, stronger effect = lower value 0.977 | S. cerevisiae deletion strains, locus YLR268W, strain sec22, stronger effect = lower value 1 | S. cerevisiae deletion strains, locus YLR320W, strain mms22, stronger effect = lower value 0.988 | S. cerevisiae deletion strains, locus YLR330W, strain CHS5, stronger effect = lower value 1.01 | S. cerevisiae deletion strains, locus YLR342W, strain FKS1 (second series), stronger effect = lower value 1.04 | S. cerevisiae deletion strains, locus YLR342W, strain FKS1, stronger effect = lower value 0.987 | S. cerevisiae deletion strains, locus YLR357W, strain rsc2, stronger effect = lower value 0.97 | S. cerevisiae deletion strains, locus YLR370C, strain arc18, stronger effect = lower value 0.995 | S. cerevisiae deletion strains, locus YLR371W, strain rom2, stronger effect = lower value 1.02 | S. cerevisiae deletion strains, locus YLR384C, strain iki3, stronger effect = lower value 0.999 | S. cerevisiae deletion strains, locus YLR418C, strain cdc73, stronger effect = lower value 0.996 | S. cerevisiae deletion strains, locus YML016C, strain PPZ1, stronger effect = lower value 0.997 | S. cerevisiae deletion strains, locus YML032C, strain rad52, stronger effect = lower value 1.02 | S. cerevisiae deletion strains, locus YML120C, strain ndi1, stronger effect = lower value 1.02 | S. cerevisiae deletion strains, locus YML124C, strain tub3, stronger effect = lower value 0.995 | S. cerevisiae deletion strains, locus YMR058W, strain fet3, stronger effect = lower value 1 | S. cerevisiae deletion strains, locus YMR078C, strain ctf18, stronger effect = lower value 1.01 | S. cerevisiae deletion strains, locus YMR125W, strain sto1, stronger effect = lower value 0.986 | S. cerevisiae deletion strains, locus YMR129W, stronger effect = lower value 1 | S. cerevisiae deletion strains, locus YMR205C, strain PFK2, stronger effect = lower value 0.982 | S. cerevisiae deletion strains, locus YMR223W, strain ubp8, stronger effect = lower value 1.02 | S. cerevisiae deletion strains, locus YMR231W, strain pep5, stronger effect = lower value 0.995 | S. cerevisiae deletion strains, locus YMR263W, strain SAP30, stronger effect = lower value 0.998 | S. cerevisiae deletion strains, locus YMR307W, strain GAS1, stronger effect = lower value 1.02 | S. cerevisiae deletion strains, locus YNL067W, strain RPL9B, stronger effect = lower value 0.999 | S. cerevisiae deletion strains, locus YNL071W, strain lat1, stronger effect = lower value 1.01 | S. cerevisiae deletion strains, locus YNL128W, strain TEP1, stronger effect = lower value 1.01 | S. cerevisiae deletion strains, locus YNL153C, strain GIM3, stronger effect = lower value 0.995 | S. cerevisiae deletion strains, locus YNL183C, strain NPR1, stronger effect = lower value 0.925 | S. cerevisiae deletion strains, locus YNL209W, strain ssb2, stronger effect = lower value 1 | S. cerevisiae deletion strains, locus YNL233W, strain BNI4, stronger effect = lower value 1 | S. cerevisiae deletion strains, locus YNL248C, strain rpa49, stronger effect = lower value 1 | S. cerevisiae deletion strains, locus YNL250W, strain rad50, stronger effect = lower value 1.02 | S. cerevisiae deletion strains, locus YNL271C, strain bni1, stronger effect = lower value 1.02 | S. cerevisiae deletion strains, locus YNL298W, strain CLA4, stronger effect = lower value 1.02 | S. cerevisiae deletion strains, locus YNL307C, strain MCK1, stronger effect = lower value 1.01 | S. cerevisiae deletion strains, locus YNL322C, strain KRE1 (second series), stronger effect = lower value 0.994 | S. cerevisiae deletion strains, locus YNL322C, strain KRE1, stronger effect = lower value 1 | S. cerevisiae deletion strains, locus YNR049C, strain mso1, stronger effect = lower value 1.01 | S. cerevisiae deletion strains, locus YNR052C, strain pop2, stronger effect = lower value 1.01 | S. cerevisiae deletion strains, locus YOL006C, strain TOP1, stronger effect = lower value 1 | S. cerevisiae deletion strains, locus YOL012C, strain htz1 1.41 | S. cerevisiae deletion strains, locus YOL147C, strain pex11, stronger effect = lower value 1.01 | S. cerevisiae deletion strains, locus YOR001W, strain rrp6, stronger effect = lower value 0.994 | S. cerevisiae deletion strains, locus YOR061W, strain CKA2, stronger effect = lower value 1 | S. cerevisiae deletion strains, locus YOR069W, strain VPS5, stronger effect = lower value 1 | S. cerevisiae deletion strains, locus YOR070C, strain gyp1, stronger effect = lower value 0.991 | S. cerevisiae deletion strains, locus YOR080W, strain dia2, stronger effect = lower value 0.994 | S. cerevisiae deletion strains, locus YOR083W, strain WHI5, stronger effect = lower value 1 | S. cerevisiae deletion strains, locus YOR106W, strain vam3, stronger effect = lower value 0.998 | S. cerevisiae deletion strains, locus YOR136W, strain idh2, stronger effect = lower value 1.01 | S. cerevisiae deletion strains, locus YOR144C, strain elg1, stronger effect = lower value 1.01 | S. cerevisiae deletion strains, locus YOR184W, strain ser1, stronger effect = lower value 1.01 | S. cerevisiae deletion strains, locus YOR231W, strain MKK1, stronger effect = lower value 1 | S. cerevisiae deletion strains, locus YOR265W, strain rbl2, stronger effect = lower value 0.986 | S. cerevisiae deletion strains, locus YOR270C, strain vph1, stronger effect = lower value 1 | S. cerevisiae deletion strains, locus YOR290C, strain snf2, stronger effect = lower value 0.997 | S. cerevisiae deletion strains, locus YOR316C, strain cot1, stronger effect = lower value 1.02 | S. cerevisiae deletion strains, locus YPL051W, strain arl3, stronger effect = lower value 1 | S. cerevisiae deletion strains, locus YPL055C, strain LGE1, stronger effect = lower value 0.976 | S. cerevisiae deletion strains, locus YPL078C, strain atp4, stronger effect = lower value 0.989 | S. cerevisiae deletion strains, locus YPL106C, strain sse1, stronger effect = lower value 0.969 | S. cerevisiae deletion strains, locus YPL240C, strain hsp82, stronger effect = lower value 0.995 | S. cerevisiae deletion strains, locus YPL241C, strain CIN2, stronger effect = lower value 0.992 | S. cerevisiae deletion strains, locus YPL256C, strain CLN2, stronger effect = lower value 0.987 | S. cerevisiae deletion strains, locus YPR119W, strain clb2, stronger effect = lower value 1.01 | S. cerevisiae deletion strains, locus YPR141C, strain kar3, stronger effect = lower value 1.01 | S. cerevisiae deletion strains, locus YPR163C, strain tif3, stronger effect = lower value 1.01 | S. cerevisiae deletion strains, locus YPR167C, strain met16, stronger effect = lower value 1.01 | S. cerevisiae deletion strains, strain wtn01, stronger effect = lower value 1 | S. cerevisiae strains, strain wild type, stronger effect = lower value 1.01
